Assay outcomes (PubChem)
TDP43 rescue: qHTS of TDP-43 Inhibitors; TDP-43 expressing yeast growth rescue, BacTiter-Glo, 24 h; Potency, µM (series often up to 46.1 µM), usual class: activators; 410,000 tested, 1.8% active; further: nearly all actives have a fitted effect of over 50% in size
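Readout is BacTiter-Glo luminescence of cell growth, so inhibitors register as activators. TDP-43-expressing yeast at OD600=0.02 in galactose medium, after raffinose pregrowth to mid-log, were incubated with compound for 24 hr at 30 deg C.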
Abeta rescue: qHTS for compounds that reverse cellular toxicity of Amyloid beta (A-beta) peptide in yeast: Primary Screen; Potency, µM (titrated, usually from 46.1 µM), actives largely listed as activators; yeast expressing A-beta42, growth rescue, OD600, 48 h; response scale: 0% DMSO, 100% iron-clioquinol control; 410,000 tested, 0.063% active; further: nearly all actives have a fitted effect of over 55% in size
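Yeast A-beta toxicity model in growth medium with pinned compounds, 48 h at 30 C; growth read as absorbance at 600 nm. Normalized to FeCl3/clioquinol equimolar mix (positive) and DMSO (negative).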
FUS yeast rescue: qHTS for Suppressors of FUS Proteinopathy: Primary screen using FUS-linked yeast assay; S. cerevisiae FUS-expressing, growth rescue, OD600, 24 h; Potency, µM (doses to about 76.6 µM), hits mostly activators; 390,000 tested, 0.24% active; AID 1347120, 2019; further: nearly all actives have a fitted effect of over 55% in size
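Read-out: OD at 600 nm after 24hr at 30C, reporting rescue of FUS-induced yeast toxicity. Cells at OD 0.005 in galactose (2%) minimal medium; compounds tested in a dilution series; CP55940 titration from 92uM final as control.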
Glioma ERSR ind: qHTS for Inducers of the Endoplasmic Reticulum Stress Response (ERSR) in Human Glioma: qHTS; U87-MG GRP78 promoter luciferase reporter, 16 h; 420,000 tested, 0.02% active; AID 602332, 2012; Potency, µM, hits mostly activators; further: series mostly up to about 76 µM; nearly all actives have a fitted effect of over 35% in size
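Stably transfected U87-MG glioma cells carrying a GRP78-based luciferase sensor; 16 h compound incubation. Luminescence end-point read 10 min after Bright-Glo addition at room temperature.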
aSyn yeast inh: qHTS of alpha-syn Inhibitors. Potency, µM (series often up to 46.1 µM), most hits filed as activators. 370,000 tested, 0.14% active. Yeast expressing alpha-synuclein, growth rescue, BacTiter-Glo, 24 h. AID 652106, 2013; further: nearly all actives have a fitted effect of over 65% in size
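Rescue of yeast growth: cells expressing toxic alpha-synuclein, induced in galactose at OD600 0.02, incubated with compound 24 h at 30 C. ATP luminescence quantified growth; inhibitors of toxicity appear as activators.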
MBNL1 CUG block: qHTS Assay for Inhibitors of MBNL1-poly(CUG) RNA binding; Potency, µM (top dose mostly 57.5 µM), hits mostly inhibitors; TR-FRET MBNL1-His/biotin-(CUG)12 binding, 665/545 ratio; 280,000 tested, 0.036% active; active means well fitted inhibition curve with a large enough effect in the signal ratio, with a control signal flat, not every such curve was filed as active; inconclusive means small, poorly fitted or top-dose-only effect, or effect the other way, or a change in a side signal; inactive means no such curve, though single readings can be large or run the other way; the % refers to the signal ratio
Target sequence (Q9NR56 whole entry, looked up): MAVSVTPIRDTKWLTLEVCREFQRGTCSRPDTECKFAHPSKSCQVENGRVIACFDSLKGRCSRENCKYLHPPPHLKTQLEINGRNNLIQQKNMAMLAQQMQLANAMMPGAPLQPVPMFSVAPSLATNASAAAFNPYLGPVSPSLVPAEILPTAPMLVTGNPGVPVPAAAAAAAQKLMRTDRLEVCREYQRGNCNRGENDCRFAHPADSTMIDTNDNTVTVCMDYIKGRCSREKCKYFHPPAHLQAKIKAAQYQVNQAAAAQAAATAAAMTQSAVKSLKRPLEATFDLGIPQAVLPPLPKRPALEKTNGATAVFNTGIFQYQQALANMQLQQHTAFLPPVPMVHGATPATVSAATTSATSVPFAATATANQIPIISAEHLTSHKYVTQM
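MBNL1-His + Biotin-(CUG)12, cpd titration 92 nM–58 uM; Tb anti-His Ab 0.055 ng/ul, SA-XL665 5 nM (final); 60 min RT; ratiometric 665/545 nm, Ex 340 nm; normalized to buffer and full-complex controls.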
Large screens that a line does not name were inactive. This is a sample that favours compounds with a hit; in the whole collection about 2% have one here. Unless noted, the call rests on the fitted dose curve; in most records, active means well fitted curve in the direction sought with a large enough effect; inconclusive means small, poorly fitted or top-dose-only effect, or another doubt; inactive means no such curve, though single readings can be large; an effect the other way counts as inactive or inconclusive.

CC(C)CC(COCc1cccc(C(F)(F)F)c1)N1CCN(C(=O)c2cccc(C(F)(F)F)c2)CCC1=O (configuration not stated)	FUS yeast rescue inconclusive
COc1ccc(C(=O)COC(=O)c2cc(S(=O)(=O)N3CCCCC3)ccc2N2CCOCC2)c(OC)c1	TDP43 rescue inconclusive, FUS yeast rescue 15.8µM (no result: MBNL1 CUG block)
COc1ccccc1-c1cc(C(F)(F)F)nc(S(=O)(=O)CCCC(=O)Nc2cccnc2Cl)n1	TDP43 rescue 12.6µM
O=C1C=C(c2ccccc2)C[C@@H](c2ccc(Cl)cc2)C1	TDP43 rescue 20µM (no result: MBNL1 CUG block)
Cc1nc(C)c(C(=O)NCc2nc(-c3cccc(NC(=O)c4ccccn4)c3)oc2C)s1	none (no result: TDP43 rescue, Abeta rescue, FUS yeast rescue, aSyn yeast inh, MBNL1 CUG block)
Cc1[nH]c(-c2ccc(F)cc2)cc1C(=O)N1CCN(c2ccccc2)CC1	TDP43 rescue 17.8µM, aSyn yeast inh inconclusive
CC(C)c1ccc(C(=O)CSc2n[nH]c(-c3ccncc3)n2)cc1	TDP43 rescue 35.5µM
CCCCOc1ccc(C(=O)N2CCC(c3nc4ccccc4o3)CC2)cc1	TDP43 rescue 28.2µM (no result: aSyn yeast inh, MBNL1 CUG block)
COc1ccc(C(=O)c2cc([N+](=O)[O-])ccc2N2CCOCC2)cc1	Abeta rescue inconclusive, MBNL1 CUG block inconclusive (no result: FUS yeast rescue)
N#Cc1c([N+](=O)[O-])cc([N+](=O)[O-])cc1S(=O)(=O)Cc1ccccc1	TDP43 rescue 11.2µM (no result: FUS yeast rescue, MBNL1 CUG block)
COc1ccc(C(=O)n2nc(C)cc2Nc2ccccc2)cc1	TDP43 rescue 35.5µM
O=C(Nc1nc2ccc(S(=O)(=O)N3CCCCC3)cc2s1)c1ccncc1	FUS yeast rescue 35.5µM
O=C1N2CCCc3cccc(c32)C12Nc1ccccc1S2 (configuration not stated)	TDP43 rescue 20µM, aSyn yeast inh inconclusive (no result: FUS yeast rescue)
COc1ccccc1[C@H]1C(c2ccc(F)cc2)=NN(c2ccccc2)[C@@H]1CO	TDP43 rescue 28.2µM (no result: MBNL1 CUG block)
CCC1CN(Cc2c(C)nc3sccn23)Cc2cc(OC)ccc2O1 (configuration not stated)	none (no result: TDP43 rescue, Abeta rescue, FUS yeast rescue, aSyn yeast inh, MBNL1 CUG block)
O=[N+]([O-])C1C(c2ccccc2)=NOC1c1ccccc1O (configuration not stated)	TDP43 rescue 17.8µM, MBNL1 CUG block inconclusive
CCCCCCCCCCOc1cc(OCCCCCCCCCC)cc(N(CC(=O)O)CC(=O)O)c1	none (no result: TDP43 rescue, Abeta rescue, FUS yeast rescue, aSyn yeast inh, MBNL1 CUG block)
O=[N+]([O-])c1cccc(-c2nc(-c3cccs3)c(-c3cccs3)[nH]2)c1	Abeta rescue inconclusive
CC(C)(C)c1ccc(-n2nc(C#N)c(Cl)cc2=O)cc1	TDP43 rescue 3.55µM, MBNL1 CUG block inconclusive
COc1cccc(-n2c(-c3ccccc3F)nc3c(cnn3-c3ccc(C)cc3)c2=O)c1	FUS yeast rescue 15.8µM (no result: aSyn yeast inh, MBNL1 CUG block)
Cc1cccc(C)c1OCCn1nnc2ccccc21	TDP43 rescue 17.8µM
O=C(COc1cccc(Cl)c1)N1CCC(c2nc3ccccc3o2)CC1	TDP43 rescue 28.2µM (no result: aSyn yeast inh, MBNL1 CUG block)
O=C(COC(=O)c1cc([N+](=O)[O-])ccc1N1CCOCC1)c1ccccc1Cl	TDP43 rescue inconclusive, MBNL1 CUG block inconclusive
O=C(OCc1cn(Cc2cccc(F)c2)nn1)N1CCCCC1	none (no result: TDP43 rescue, Abeta rescue, Glioma ERSR ind, aSyn yeast inh, MBNL1 CUG block)
O=C(CCc1cccnc1)NCC1Cc2cccc(-c3ncccn3)c2O1 (configuration not stated)	none (no result: TDP43 rescue, Abeta rescue, FUS yeast rescue, aSyn yeast inh, MBNL1 CUG block)
O=C(Oc1c(Cl)cc(Cl)c2ccccc12)N1CCCC1	TDP43 rescue 12.6µM
Cc1ccc(C(=O)c2cc([N+](=O)[O-])ccc2N2CCOCC2)cc1	TDP43 rescue 35.5µM (no result: FUS yeast rescue, MBNL1 CUG block)
O=C(CCn1c(=O)c2cccn2c2cccnc21)N1CCN(c2cccc(C(F)(F)F)c2)CC1	TDP43 rescue 25.1µM (no result: aSyn yeast inh, MBNL1 CUG block)
COc1ccc(OC)c(-c2ccnc(-n3ncc(C(=O)N(C)CCO)c3C3CC3)n2)c1	none (no result: TDP43 rescue, Abeta rescue, FUS yeast rescue, aSyn yeast inh, MBNL1 CUG block)
